PubChem BioAssay AID651871 (Sanford-Burnham Center for Chemical Genomics, 2012)
“And” between values parts separate entries of the source, which are not always exact repeats. Equal values may be shown once.

Tested on: HL-1
Test: protection of cardiomyocytes from stress damage, SAR follow-up, cell-based, panel, H9c2 and HL-1, ATP luminescence, set 2 (AID 651871);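 also: cells exposed to stressor for 2 h before ATP readout; reference of the scale not given here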
Settings: H9c2/HL-1 cardiomyocytes, H2O2 oxidative stress; with H2O2, run 2, at 79 µM (top of the series)

COc1ccc2c(c1OC)C(=O)N1c3ccccc3C(=O)N(Cc3cccc(Cl)c3Cl)C21 (centres undefined)
activity (protection/inhibition): -0.168% and -1.52% and -3.02%

COc1ccc2nc(-c3cc(OC)c(OC)c(OC)c3)cc(C(=O)NCC(=O)Nc3ccc(C(C)=O)cc3)c2c1
activity (protection/inhibition): 27.5% and 38.9%

CCOC(=O)c1cccc(NC(=O)CNC(=O)c2cc(-c3cc(OC)c(OC)c(OC)c3)nc3ccccc23)c1
activity (protection/inhibition): 44%

COc1cc(-c2cc(C(=O)Nc3cccc(C(=O)NCc4ccccc4)c3)c3ccccc3n2)cc(OC)c1OC
activity (protection/inhibition): 25%
